# Assay outcomes (PubChem)
# Only some compounds are listed: those with a hit (about 5.4% of all), similar ones and a draw of the others.
# ALR inh: inhibitors of human ALR sulfhydryl oxidase, primary screen, biochemical, H2O2 detection, HRP-luminol luminescence, single point; FAD-linked sulfhydryl oxidase ALR (Homo sapiens), P55789; purified ALR, DTT oxidation; inhibition, % (concentration not given with the values); hit rate 3.8% among 290,000;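 active means mean replicate inhibition above about 79%, with every replicate also reaching it, limit read from the data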
# PP1 counter: PP1-alpha phosphatase inhibitors, primary screen, counter-screen for PP5 inhibitor project, biochemical, fluorescence, OMFP substrate, single point. Serine/threonine-protein phosphatase PP1-alpha catalytic subunit (Homo sapiens), P62136. purified PP1alpha. inhibition, % at 6.7 µM. hit rate 0.9% among 320,000. AID 2235, 2010;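 active means inhibition above the mean inhibition of all tested compounds plus 3 SD, computed separately for each screening campaign, cut at about 15% in these data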
# Calb FLC: C. albicans growth inhibition with fluconazole, primary screen, CaCi-2 strain, Alamar Blue fluorescence. C. albicans CaCi-2 (fluconazole-resistant clinical isolate) + fluconazole, 48 h. growth inhibition, % (no concentration beside the values). hit rate 0.57% among 300,000. AID 1979, 2009;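 active means growth inhibition above about 58% in most replicates, limit read from the data, passing the limit was not always enough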;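 further: all wells also contain fluconazole at 8 µg/ml as a sub-toxic cotreatment; 0% = median of DMSO wells and 100% = median of geldanamycin control wells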
# PP5 inh: PP5 phosphatase inhibitors, primary screen, biochemical, fluorescence; Serine/threonine-protein phosphatase 5 (Homo sapiens), P53041; purified PP5c, OMFP substrate fluorescence; inhibition, % at 6.7 µM; hit rate 0.18% among 320,000; AID 1987, 2009;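 active means inhibition above the campaign's mean inhibition across all tested compounds plus 3 SD, cut at about 9.5% in these data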;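 further: 0% = DMSO only and 100% = 100 µM cantharidin control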
# Target sequence (P53041 whole entry, looked up): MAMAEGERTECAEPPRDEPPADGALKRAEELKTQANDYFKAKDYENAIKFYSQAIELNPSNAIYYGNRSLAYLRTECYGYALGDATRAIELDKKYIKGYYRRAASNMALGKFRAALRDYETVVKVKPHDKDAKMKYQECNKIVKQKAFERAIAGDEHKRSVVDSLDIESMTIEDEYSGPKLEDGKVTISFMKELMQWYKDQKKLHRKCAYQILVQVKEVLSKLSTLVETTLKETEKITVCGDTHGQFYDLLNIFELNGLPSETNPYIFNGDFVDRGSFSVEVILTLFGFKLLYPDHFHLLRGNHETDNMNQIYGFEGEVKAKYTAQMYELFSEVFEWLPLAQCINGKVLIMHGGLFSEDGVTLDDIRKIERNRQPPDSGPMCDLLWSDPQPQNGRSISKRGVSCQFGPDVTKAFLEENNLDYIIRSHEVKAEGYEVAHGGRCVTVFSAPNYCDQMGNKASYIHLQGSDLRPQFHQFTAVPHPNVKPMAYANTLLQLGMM
# CSC inhib: cancer stem cell viability inhibitors, primary screen, luminescence. cancer stem cell-like cells viability. inhibition, % at 7.5 µM. hit rate 1.1% among 300,000. AID 2717, 2010; in the data active means inhibition above about 75%; tested in HMLE shEcad cells
# Active calls of the source: *; ? = inconclusive; · = not tested or not shown; + = active, no number.
SMILES,ALR inh,PP1 counter,Calb FLC,PP5 inh,CSC inhib
Cc1[nH]c2ccccc2c1SCCN,10,0,-3,-1,16
COc1ccc(C(=O)NNC(=O)C(=O)Nc2ccc(C)c(Cl)c2)cc1,-1,9,2,-3,13
COc1cccc(N2CCN(C(=O)c3ccc(CS(=O)c4ccccc4Cl)o3)CC2)c1 (stereo not drawn),63,0,4,2,52
CCC1(c2ccc(Cl)cc2)NC(=S)N(c2ccc(C)c(C)c2)N1 (stereo not drawn),97*,-3,-15,-1,14
O=Cc1cc2ccccc2nc1SCc1ccc(Cl)c(Cl)c1,-12,1,-7,-1,94*
CCOc1ccc(N/C=C/C(=O)c2ccc(OC)cc2)cc1,·,0,2,1,-5
CNC(=O)c1ccc(-c2sc3nc(N4CCOCC4)c4c(c3c2N)CC(C)(C)OC4)o1,99*,2,2,3,-4
O=C(Cn1c(NCCCO)nc2ccccc21)c1ccc(Cl)cc1,·,-1,0,1,21
COc1cccc(/C=N/NC(=O)C(=O)N2CCCCCC2)c1OC,-3,-2,-3,0,1
Cc1ccc(S(=O)(=O)n2nc(OC(=O)c3ccco3)cc2N)cc1,98*,-2,4,3,·
CN(C)CCCN1C(=O)c2cccc3cccc(c23)C1=O,-5,-2,8,-1,-1
COc1cc(C(=O)N/N=C/c2ccc(OC(=O)c3ccccc3)c(OC)c2)ccc1O,-2,·,7,·,-8
CC1(C)CC(=O)C2=C(C1)Oc1nc3ccccc3cc1C2C(C#N)C#N (stereo not drawn),80*,0,23,1,49
COc1ccc(-c2[nH]c(-c3ccc(C)cc3)nc2SCC(=O)Nc2nccs2)cc1,94*,0,31,3,·
CC(C)(C)c1cc(-c2n[nH]c(=S)n2-c2ccc(Cl)cc2)n[nH]1,93*,-5,6,0,-13
CCCC(=O)NCc1ccccc1Cl,·,-2,-27,-1,0
O=C(CC1CCCCC1)c1c(O)c2ccccc2oc1=O,97*,0,38,0,38
NCCc1ccc(O)c(O)c1,99*,-4,·,2,0
COc1ccc(NC(=O)CSc2nc3[nH]ncc3c(=O)[nH]2)cc1OC,96*,-4,-1,1,0
COc1cc(/C=C/C(=O)CC(=O)/C=C/c2ccc(O)c(OC)c2)ccc1O,35,-1,·,1,94*
O=c1cc(O)nc(-c2ccccc2)s1,-30,-2,9,0,·
CC1=CC(=O)C(C(C)C)=C/C1=C(\c1cc(C(C)C)c(OP(=O)(O)O)cc1C)c1ccccc1C(=O)O,16,15*,-5,6,101*
Cc1ccc(S(=O)(=O)/N=C2/NC(=O)/C(=C\c3cc(Br)cc(Br)c3O)S2)cc1,99*,·,123*,·,29
O=C1CCc2cc(S(=O)(=O)NC(Cc3ccccc3)C(=O)NC3CCCC3)ccc2N1 (stereo not drawn),84*,4,-6,0,-13
C#CCOCCOCCOCCNc1nc(N2CCN(C(=O)CCCCCCCCCCNC(=O)[C@H](CCCCN)n3cc(C)nn3)CC2)nc(N2CCN(C(=O)CCCCCCCCCCNC(=O)[C@@H]([C@H](C)O)n3cc(C)nn3)CC2)n1,-5,7,·,1,-7
SMILES,ALR inh,PP1 counter,Calb FLC,PP5 inh,CSC inhib
O=C(/C=C/c1ccco1)NC(=S)Nc1ccc(N2CCCC2)cc1,74,9,2,1,67
CC(=O)c1ccc(NC(=O)c2ccc(NC(=O)c3ccco3)cc2)cc1,·,10,-10,1,-4
COc1ccc(NC(=O)/C(C#N)=C\c2ccc(N3CCOCC3)o2)cc1,80*,2,103*,6,-4
O=C(NC1CCCCC1)c1cc(-c2ccc(O)cc2)on1,-3,2,8,5,45
CC(=O)Nc1ccc(S(=O)(=O)NNC(=O)c2cc3c4ccccc4n(C)c3s2)cc1,98*,1,-5,3,-6
C=CCn1c(SCC(=O)Nc2nc(C)cs2)nnc1C(CO)NC(=O)c1ccccc1 (stereo not drawn),85*,-3,11,1,-7
COc1cc(/C=N/NC(=O)COc2ccc(Cl)cc2)ccc1OS(=O)(=O)c1ccc(C)cc1,-4,11,4,4,·
CCn1c(SCC(=O)N/N=C/c2cccs2)nc2ccccc21,-4,-1,?,-1,-7
COc1ccc(-c2c3c(=O)n(C)c(=O)n(C)c3cn2-c2ccc(O)cc2)cc1,89*,-5,-10,5,-5
